Measurements from PubChem BioAssay AID1117358 (Southern Research Institute, 2015).
The whole screen tested about 2,300 compounds, of which about 160 (7%) were called active. No rule for the calls is given here. A selection follows. Results with a measured potency or affinity are listed apart.

assay: Vero cell cytotoxicity, dose response, cytotoxicity control for Vif-APOBEC3G degradation inhibitor project, Vero cells (AID 1117358); conditions: CellTiter-Glo ATP luminescence, 72 h; series mostly up to 40 µM; viability: at the top concentration

| Compound | viability |
| --- | --- |
| CC(=O)C1=C(O)C(=O)N(Cc2ccco2)C1c1ccc(F)cc1 (configuration not stated) | 98.9% (inactive) |
| COc1ccc(N2C(=O)C3CCCN3C2c2ccc(C)cc2)cc1 (configuration not stated) | 97.8% (inactive) |
| Cc1[nH]c2ccccc2c1C(=O)Cn1c(=O)oc2ccccc21 | 94.9% (inactive) |
| Cc1[nH]c2ccccc2c1C(=O)CN1CCC(C(N)=O)(N2CCCCC2)CC1 | 95% (inactive) |
| Cc1nn(Cc2ccccc2)c(C)c1NC(=O)Cn1nc([N+](=O)[O-])c(Cl)c1C | 101% (inactive) |
| Cc1nn(Cc2ccc(Cl)cc2)c(C)c1NC(=O)c1cc(-c2ccc3c(c2)OCO3)on1 | 83.2% (inactive) |
| CC1(C)Oc2ccc(C(=O)NC3CCCC3)cc2N(CC(=O)NC2CCCC2)C1=O | 99.9% (inactive) |
| CCOc1ccc(N(CC(=O)NC(C)(C)C)S(=O)(=O)c2c(C)noc2C)cc1 | 96.2% (inactive) |
| Cn1nnnc1SCC(=O)NCc1ccco1 | 102% (inactive) |
| CN(C)S(=O)(=O)N1CCC(CCCC2CCN(S(=O)(=O)N(C)C)CC2)CC1 | 108% (inactive) |
| Cc1ccc(NC(=O)COc2ccccc2C(=O)Nc2ccccc2)cc1Cl | 85.8% (inactive) |
| O=C(C/C=N/OCc1c(Cl)cccc1Cl)c1ccc(Cl)cc1 | 93.4% (inactive) |
| Cc1cc(C)cc(NCc2cc3c(cc2[N+](=O)[O-])OCO3)c1 | 85.9% (inactive) |
| O=C(Oc1ccccc1)c1cccc2cccnc12 | 82.5% (inactive) |
| CC(C)c1ccc(NC(=O)C(c2ccccc2)N2CCC3(CC2)OCCO3)cc1 (configuration not stated) | 104% (inactive) |
| Oc1cccc(/C=N/c2c(-c3ccco3)nc3ccccn23)c1 | 95.3% (inactive) |
| CCC(c1nnnn1C(C)(C)CC)N(CCCO)Cc1cc2cc(C)cc(C)c2[nH]c1=O (configuration not stated) | 94.8% (inactive) |
| Cc1cccc(-n2c(Cc3cc(=O)[nH]c(=O)[nH]3)nnc2SCC(=O)NCC2CCCO2)c1 (configuration not stated) | 94.2% (inactive) |
| CC(NC(=O)c1cccs1)C(c1cccs1)N1CCN(Cc2ccccc2)CC1 (configuration not stated) | 103% (inactive) |
| CCOC(=O)c1c(NC(=O)c2cc(CC(C)C)on2)sc(C(C)=O)c1C | 100% (inactive) |
| N#CC1=C(Nc2ccccc2)SC=C(c2ccc(Br)cc2)N=C1N1CCOCC1 | 91.6% (inactive) |
| Cc1nc2ccc(S(=O)(=O)N(C)CC(=O)N3CCc4ccccc43)cc2s1 | 100% (inactive) |

| Compound | viability |
| --- | --- |
| COc1cccc(-c2nnc(SCC(=O)N3CCOCC3)o2)c1 | 102% (inactive) |
| CCOc1ccc(Cl)cc1S(=O)(=O)N1CCN(c2ccc(F)cc2)CC1 | 87.1% (inactive) |
| CCOc1ccc(C2=[N+]([O-])C(C)(C)N(O)C2(C)C)cc1 | 93.6% (inactive) |
| O=C(Oc1cccnc1)c1ccc(Cl)cc1 | 94.4% (inactive) |
| CC1=CC(C)(C)Nc2ccc(OC(=O)CN3C(=O)c4cccc5cccc(c45)C3=O)cc21 | 96.7% (inactive) |
| Cc1ccc(-c2ccc(CCC(=O)O)n2NC(N)=S)cc1 | 93.1% (inactive) |
| Cc1cc(-c2[nH]nc3c2C(c2cccc(O)c2)C(C#N)=C(N)O3)c(C)s1 (configuration not stated) | 96.6% (inactive) |
| CCC(C)C(NC(=O)[C@@H](NC(=O)c1ccccc1F)C(C)C)C(=O)OC (some centres not stated) | 105% (inactive) |
| C/C(=N\OC(=O)c1ccc(F)cc1)c1sc(-c2ccccc2)nc1C | 95.6% (inactive) |
| Cc1ccc2cc(CN(Cc3nnnn3Cc3ccco3)CC3CCCO3)c(=O)[nH]c2c1C (configuration not stated) | 101% (inactive) |
| C=CCNc1nc2ccccc2nc1NS(=O)(=O)c1cccs1 | 92.6% (inactive) |
| COc1ccc(C(=O)NCc2cn3cccc(C)c3n2)cc1OC | 98% (inactive) |
| CCOC(=O)C(NC(=O)NC1CCCCC1)(c1ccccc1)C(F)(F)F (configuration not stated) | 101% (inactive) |
| Cc1cc(C)cc(Nc2ccc(C(=O)O)cc2N)c1 | 105% (inactive) |
| S=C(Nc1cccc(Cl)c1)NC1CCCCC1 | 98.6% (inactive) |
| CCCNC(=S)NC1CCCC1 | 96.3% (inactive) |
| COc1ccc(C(=O)NCc2cccnc2)cc1OC | 96.7% (inactive) |
| CC1CCN(C(=O)CCc2nc3cc(S(=O)(=O)N(C)C)ccc3n2C)CC1 | 96% (inactive) |
| CCOC(=O)c1c(C)[nH]c(C(=O)OCC(=O)N2c3ccccc3CC2C)c1C (configuration not stated) | 92% (inactive) |
| COc1ccccc1C(=O)Nc1ccc(S(=O)(=O)Nc2cc(C)nc(C)n2)cc1 | 96.3% (inactive) |
| COc1cc(C(=O)Nc2ccc(S(=O)(=O)NC(C)C)cc2)cc(OC)c1OC | 91% (inactive) |
| COc1cc(NC(=O)c2cc3nc(C)cc(C)n3n2)c(OC)cc1Cl | 95.1% (inactive) |

| Compound | viability |
| --- | --- |
| NC(=O)C[C@@H]1N[C@]2(C(=O)Nc3ccccc32)[C@@H]2C(=O)N(c3cc(C(F)(F)F)ccc3Cl)C(=O)[C@H]12 | 99.7% (inactive) |
| CCc1cc2cc(C)cc(C)c2nc1SCC(=O)N1CCN(C(=O)c2ccco2)CC1 | 99.1% (inactive) |
| COc1cc(C(=O)OCCN2CCCCC2)ccc1O | 101% (inactive) |
| CCN1C(=O)c2ccccc2S(=O)c2ccc(C(=O)NC3CC3)cc21 (configuration not stated) | 97.5% (inactive) |
| Cc1cccc(C)c1NS(=O)(=O)c1c(C)[nH]c(=O)[nH]c1=O | 95% (inactive) |
| CC(C)(C)NC(=O)COC(=O)c1cc(S(=O)(=O)N2CCCCC2)ccc1N1CCOCC1 | 92.4% (inactive) |
| CCN(CC)C(=O)CSCC(=O)Nc1ccccc1 | 90.6% (inactive) |
| CC(C)(C)OC(=O)N1CCCC1C(=O)N1CCc2ccccc21 (configuration not stated) | 107% (inactive) |
| CCOC(=O)CSc1nnc(CNC(=O)c2cccs2)n1CCc1ccccc1 | 103% (inactive) |
| CCN1CCc2c(C#N)c(NCc3ccccc3)nc(N(CC)CC)c2C1 | 98.3% (inactive) |
| Nn1c(SCC(=O)NC2CCCc3ccccc32)nnc1-c1cccs1 (configuration not stated) | 109% (inactive) |
| O=C(Cc1cc(=O)[nH]c(=O)[nH]1)NCC1CCCO1 (configuration not stated) | 98.5% (inactive) |
| O=C(NCc1ccncc1)c1ccc(Cn2cc(C(F)(F)F)ccc2=O)cc1 | 97.2% (inactive) |
| O=C(NCc1ccccn1)c1ccc(Cn2cc(Br)cn2)o1 | 98.8% (inactive) |
| O=S(=O)(c1ccc(OCc2nc3ccccc3s2)c(Cl)c1)N1CCOCC1 | 98.5% (inactive) |
| CCNc1nc(OCCNS(=O)(=O)c2cc(C)ccc2C)nc(N(C)C)n1 | 82.2% (inactive) |
| CCC(Cc1ccccc1)NC(=O)C1CCN(S(=O)(=O)c2c(C)noc2C)CC1 (configuration not stated) | 104% (inactive) |
| CC1Cc2ccccc2N1C(=O)C1CCN(S(=O)(=O)Cc2ccccc2)CC1 (configuration not stated) | 94.6% (inactive) |
| COC(=O)c1ccc(C)c(NS(=O)(=O)c2ccc(NC(C)=O)cc2)c1 | 89.2% (inactive) |
| O=C(CSc1nncs1)NC(=O)NCc1ccccc1 | 91.5% (inactive) |
| COc1ccc(S(=O)(=O)N(CC(=O)O)c2ccccn2)cc1 | 99.8% (inactive) |
| CC(=O)c1ccc(NC(=O)c2ccc3nc(-c4ccco4)c(-c4ccco4)nc3c2)cc1 | 89.9% (inactive) |

| Compound | viability |
| --- | --- |
| CCOc1ccc(-n2c(=O)c3c(C)c(C)sc3n(CC(=O)NCc3ccco3)c2=O)cc1 | 98.6% (inactive) |
| Oc1c(C(c2ccccc2)N2CCN(Cc3ccccc3)CC2)sc2ncnn12 (configuration not stated) | 97.7% (inactive) |
| CCOc1cc(C2NC(=O)NC(O)(C(F)(F)F)C2C(=O)c2ccccc2)ccc1OC (configuration not stated) | 101% (inactive) |
| COc1ccc(CSc2nnnn2C)cc1F | 94.5% (inactive) |
| O=C(Nc1ccc2nc(-c3ccco3)c(-c3ccco3)nc2c1)N1CCCCCC1 | 105% (inactive) |
| O=C(O)CCN1CCOCC1 | 99.2% (inactive) |
| O=C(O)c1ccc(S(=O)(=O)c2ccc3c(c2)C(=O)N(Cc2ccco2)C3=O)cc1 | 101% (inactive) |
| COc1cc(NC(=O)c2nnn(Cc3ccc(SC)cc3)c2N)cc(OC)c1 | 82.5% (inactive) |
| O=C(CN1C(=O)NC2(CCCCCCC2)C1=O)NCc1cccs1 | 99.7% (inactive) |
| COCC(=O)Nc1sc2c(c1C(=O)OC)C(C(=O)OC)CC2 (configuration not stated) | 102% (inactive) |
| CCOC(=O)c1cc2sc(C)cc2n1CC(=O)N1CCN(C(=O)c2ccco2)CC1 | 94% (inactive) |
| COC(=O)Nc1sc2c(c1C(=O)NCc1ccco1)CCCC2 | 104% (inactive) |
| O=C(c1ccc2c(c1)OCCO2)C1CCN(C(=O)c2ccc(F)cc2)CC1 | 111% (inactive) |
| Cc1cc(C(=O)Nc2c(C)cccc2C)n(-c2ccccc2)n1 | 106% (inactive) |
| CN(C)c1ccc(/C=N\NC(=O)c2csnn2)cc1 | 92.2% (inactive) |
| CCOC(=O)C1CCN(S(=O)(=O)c2cccc(-c3cn4cccnc4n3)c2)CC1 | 99% (inactive) |
| Cc1nnc(NC(=O)c2ccc(S(=O)(=O)N(C)Cc3ccccc3)cc2)o1 | 96.7% (inactive) |
| O=C(Nc1ccccc1F)c1ccc(S(=O)(=O)NCC2CCCO2)cc1 (configuration not stated) | 93.5% (inactive) |
| COCc1nnc(NC(=O)c2ccc(S(=O)(=O)N(C)C3CCCCC3)cc2)o1 | 99.6% (inactive) |
| COc1ccc(C(=O)N2CCCN(C)CC2)cc1S(=O)(=O)N1CCCc2ccccc21 | 90.5% (inactive) |
| CCOC(=O)c1c(-c2cccs2)csc1NC(=O)CC(C)C | 95.5% (inactive) |
